Source: ChEMBL document CHEMBL3988442, “University of Dundee, Small-Polar-MMV Screening Library” (2021)
Measured potencies and affinities stand elsewhere.

Biological target: Protein translocase subunit SecA (Escherichia coli (strain K12)) (UniProt P10408)
Assay: Assay to Identify E. coli SecA ATPase Inhibitors
Type: functional
Set-up: scale not given: direction of the effect not stated beside the values
Settings: 30 µM

Protein translocase subunit SecA (Escherichia coli (strain K12)), sequence (P10408 whole entry): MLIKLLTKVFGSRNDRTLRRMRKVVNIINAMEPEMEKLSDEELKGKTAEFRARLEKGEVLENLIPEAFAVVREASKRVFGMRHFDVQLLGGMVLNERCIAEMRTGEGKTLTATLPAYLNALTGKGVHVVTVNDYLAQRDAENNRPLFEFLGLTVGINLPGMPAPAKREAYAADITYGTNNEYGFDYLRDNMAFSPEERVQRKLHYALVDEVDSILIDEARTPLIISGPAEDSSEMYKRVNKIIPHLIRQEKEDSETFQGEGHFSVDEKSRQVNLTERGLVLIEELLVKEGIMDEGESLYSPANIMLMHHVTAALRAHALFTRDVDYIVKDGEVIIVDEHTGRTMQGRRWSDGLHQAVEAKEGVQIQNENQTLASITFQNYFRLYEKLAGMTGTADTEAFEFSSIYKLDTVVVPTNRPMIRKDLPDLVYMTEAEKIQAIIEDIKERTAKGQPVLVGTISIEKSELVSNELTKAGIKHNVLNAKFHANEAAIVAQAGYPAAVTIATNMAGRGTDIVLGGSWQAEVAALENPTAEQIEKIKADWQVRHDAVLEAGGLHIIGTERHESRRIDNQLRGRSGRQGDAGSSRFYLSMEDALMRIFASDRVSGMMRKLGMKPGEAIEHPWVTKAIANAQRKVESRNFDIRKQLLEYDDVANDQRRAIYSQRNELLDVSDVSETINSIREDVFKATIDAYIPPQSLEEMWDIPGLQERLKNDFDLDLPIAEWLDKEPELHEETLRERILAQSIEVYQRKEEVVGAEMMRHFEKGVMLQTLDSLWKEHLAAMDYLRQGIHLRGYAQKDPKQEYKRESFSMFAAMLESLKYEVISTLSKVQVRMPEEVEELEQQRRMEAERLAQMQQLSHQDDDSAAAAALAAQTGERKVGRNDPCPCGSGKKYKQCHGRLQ

Row | Structure (SMILES) | Percent Effect
1 | CC(=O)N1CCCC(Cc2cncc(Br)c2)CC1 (stereo not given) | -8.44%
2 | COc1ccc(C(CNC(=O)Nc2cn[nH]c2)N2CCOCC2)cc1 (stereo not given) | -3.98%
3 | Cc1cn2c(n1)CCC(NC(=O)c1ccc(CS(C)(=O)=O)cc1)C2 (stereo not given) | -7.39%
4 | Cc1cc(NC(=O)NCc2ccccc2OC(F)F)n(C)n1 | 1.45%
5 | CN(C)CCNC(=O)CNC(=O)N1CCc2c([nH]c3ccc(Cl)cc23)C1 | -4.87%
6 | CN(Cc1cscn1)C1CCCN(Cc2noc(C3CC3)n2)C1 (stereo not given) | -0.734%
7 | Nc1nc2c(c(=O)[nH]1)CCN(C(=O)c1cccc3nccnc13)C2 | -2.43%
8 | Cc1cccc(CNC(CN2CCN(C)CC2)c2ccccc2)c1 (stereo not given) | -2.61%
9 | CS(=O)(=O)N1CCCCCC1C1CCN(c2ncccc2C#N)CC1 (stereo not given) | -0.308%
10 | Cc1cccc(C(=O)NCCCN2CCN(c3ccccc3)CC2)c1 | -2.4%
11 | CCOc1ccc(-c2ccnc(CC)n2)cc1C(=O)O | 0.91%
12 | CS(=O)(=O)N1CCc2c(cccc2NC(=O)CC(F)(F)F)C1 | -3.17%
13 | COc1ccccc1Oc1ncccc1CNC(=O)C(C)N1CCCC1 (stereo not given) | -3.48%
14 | CCOc1ccnc(N2CCN(C(=O)c3cccnc3O)CC2)n1 | -3.86%
15 | CC(C)c1nn(C)c(Cl)c1CNCc1ccc2c(c1)OCCO2 | -4.72%
16 | CC(C)COC(C)C(=O)NCc1cc(F)cc(F)c1 (stereo not given) | -1.7%
17 | Cc1nc(CN2CCOC(CNc3cccnn3)C2)cs1 (stereo not given) | 0.542%
18 | CCS(=O)(=O)N1CCC(c2nnc(Cn3cccn3)n2C2CC2)CC1 | -4.32%
19 | OC[C@H]1CC[C@]2(CC1)CN(Cc1ccccn1)Cc1ccccc1O2 | -1.22%
20 | O=C(Cc1cccc(F)c1)N1CCCCC1c1ccn2ccnc2n1 (stereo not given) | -5.83%

Row | Structure (SMILES) | Percent Effect
21 | NC(=O)Nc1cccc(Oc2ccccn2)c1 | -0.17%
22 | CC(c1cccnc1)N(C)Cc1csc(-c2ccccn2)n1 (stereo not given) | -7.3%
23 | c1cnnc(NCC2CN(Cc3cccc4c3OCCO4)CCO2)c1 (stereo not given) | -3.5%
24 | COc1cccc(COCC(=O)N2CCCC(n3ccnc3)C2)c1 (stereo not given) | -4.67%
25 | CC(C)C(=O)N1CCN(C(=O)c2cc(C(C)C)on2)[C@H]2CS(=O)(=O)C[C@H]21 | -2.71%
26 | CC(NC(=O)NCCN1CCCCCC1=O)c1nncn1C (stereo not given) | -5.58%
27 | CN1N=C(C(=O)NCc2ccc3c(c2)CCCN3C)CCC1=O | -4.45%
28 | O=C(O)c1coc(COc2cccc(F)c2)n1 | -5.01%
29 | Cn1cccc1C(=O)N1CCC2(CC1)CN(c1ccccn1)CCO2 | -5.31%
30 | Cc1nc2c(c(C)c1CC(=O)Nc1ccc(Cl)cc1)c(=O)[nH]n2C | -8.55%
31 | COCCC(=O)N1C[C@@H]2COC[C@]2(COCc2cccnc2)C1 | -1.17%
32 | O=C(NC1CC1)[C@@H]1CCO[C@@H]2CCN(Cc3ccsc3)C[C@H]21 | -3.17%
33 | Cn1cccc1C(=O)N[C@@H]1CN(CC2CC2)[C@@H]2COC[C@@H]21 | -2.02%
34 | O=C(c1cc(F)ccc1F)C1CCN(C(=O)c2cccnc2O)CC1 | -5.29%
35 | CC(C)=CCN1CCOC(Cn2nc(C)cc2C)C1 (stereo not given) | 2.83%
36 | CCOc1cccc(CNc2ccccc2C(=O)OC)c1O | 2.18%
37 | Cc1ccc(C(=O)N2CCC3(CC2)NC(=O)CC3c2ccccc2)cn1 (stereo not given) | -2.54%
38 | Cc1nnc2n1CCN(C(=O)c1cc(C)n(-c3ccccn3)c1C)C2 | -5.88%
39 | Cc1cccc(-n2cc(C(=O)N3CCCC(n4ccnc4)C3)nn2)c1 (stereo not given) | -3.01%
40 | O=C1CCCN1Cc1ncn2c1CN(C(=O)c1cccc(F)c1)CCC2 | -0.833%

Biological target: T1, Ubiquitin-activating enzyme e1, putative (Leishmania donovani (strain BPK282A1)) (UniProt E9BSI1)
T1 sequence (whole entry): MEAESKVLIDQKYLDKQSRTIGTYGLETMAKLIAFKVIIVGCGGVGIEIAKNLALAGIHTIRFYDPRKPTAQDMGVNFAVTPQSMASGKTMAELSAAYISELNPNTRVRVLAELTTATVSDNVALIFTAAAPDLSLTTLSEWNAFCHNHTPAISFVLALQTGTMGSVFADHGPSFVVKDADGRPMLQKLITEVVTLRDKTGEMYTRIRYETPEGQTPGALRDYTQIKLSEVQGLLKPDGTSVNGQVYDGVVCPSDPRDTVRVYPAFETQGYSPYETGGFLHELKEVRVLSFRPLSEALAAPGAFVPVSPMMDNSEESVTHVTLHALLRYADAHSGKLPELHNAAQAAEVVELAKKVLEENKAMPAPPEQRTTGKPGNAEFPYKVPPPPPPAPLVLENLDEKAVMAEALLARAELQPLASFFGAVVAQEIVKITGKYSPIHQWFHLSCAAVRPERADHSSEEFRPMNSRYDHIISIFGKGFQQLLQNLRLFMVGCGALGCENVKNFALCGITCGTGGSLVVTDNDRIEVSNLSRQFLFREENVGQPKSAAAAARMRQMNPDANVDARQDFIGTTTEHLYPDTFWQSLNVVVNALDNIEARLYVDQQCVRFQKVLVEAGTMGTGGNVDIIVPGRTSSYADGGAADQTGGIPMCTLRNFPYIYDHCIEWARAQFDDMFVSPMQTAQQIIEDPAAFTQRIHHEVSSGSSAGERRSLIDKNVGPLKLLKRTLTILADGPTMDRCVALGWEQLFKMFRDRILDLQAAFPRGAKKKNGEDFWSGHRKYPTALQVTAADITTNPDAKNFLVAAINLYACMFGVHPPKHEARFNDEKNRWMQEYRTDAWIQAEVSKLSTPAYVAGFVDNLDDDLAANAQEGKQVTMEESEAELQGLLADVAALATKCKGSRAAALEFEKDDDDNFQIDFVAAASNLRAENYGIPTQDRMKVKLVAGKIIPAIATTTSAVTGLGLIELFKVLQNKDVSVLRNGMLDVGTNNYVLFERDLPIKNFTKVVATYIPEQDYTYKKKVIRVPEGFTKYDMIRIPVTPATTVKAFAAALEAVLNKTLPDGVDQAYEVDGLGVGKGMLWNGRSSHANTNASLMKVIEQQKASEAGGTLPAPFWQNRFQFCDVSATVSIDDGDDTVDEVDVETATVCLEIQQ
Assay: Leishmania donovani Ubiquitin Activating Enzyme (LdE1)
Type: functional
Set-up: scale not given: direction of the effect not stated beside the values
Settings: 30 µM

Row | Structure (SMILES) | Percent Effect
41 | CC(=O)N1CCCC(Cc2cncc(Br)c2)CC1 (stereo not given) | 12.2%
42 | COc1ccc(C(CNC(=O)Nc2cn[nH]c2)N2CCOCC2)cc1 (stereo not given) | 7.79%
43 | Cc1cn2c(n1)CCC(NC(=O)c1ccc(CS(C)(=O)=O)cc1)C2 (stereo not given) | 13.2%
44 | Cc1cc(NC(=O)NCc2ccccc2OC(F)F)n(C)n1 | 6.33%
45 | CN(C)CCNC(=O)CNC(=O)N1CCc2c([nH]c3ccc(Cl)cc23)C1 | -1.33%
46 | CN(Cc1cscn1)C1CCCN(Cc2noc(C3CC3)n2)C1 (stereo not given) | 23.7%
47 | Nc1nc2c(c(=O)[nH]1)CCN(C(=O)c1cccc3nccnc13)C2 | 10.4%
48 | Cc1cccc(CNC(CN2CCN(C)CC2)c2ccccc2)c1 (stereo not given) | 8.11%
49 | CS(=O)(=O)N1CCCCCC1C1CCN(c2ncccc2C#N)CC1 (stereo not given) | -5.26%
50 | Cc1cccc(C(=O)NCCCN2CCN(c3ccccc3)CC2)c1 | 10.4%
51 | CCOc1ccc(-c2ccnc(CC)n2)cc1C(=O)O | 10.8%
52 | CS(=O)(=O)N1CCc2c(cccc2NC(=O)CC(F)(F)F)C1 | 5.26%
53 | COc1ccccc1Oc1ncccc1CNC(=O)C(C)N1CCCC1 (stereo not given) | 12.5%
54 | CCOc1ccnc(N2CCN(C(=O)c3cccnc3O)CC2)n1 | 17.7%
55 | CC(C)c1nn(C)c(Cl)c1CNCc1ccc2c(c1)OCCO2 | 10.5%
56 | CC(C)COC(C)C(=O)NCc1cc(F)cc(F)c1 (stereo not given) | 2.6%
57 | Cc1nc(CN2CCOC(CNc3cccnn3)C2)cs1 (stereo not given) | -8.11%
58 | CCS(=O)(=O)N1CCC(c2nnc(Cn3cccn3)n2C2CC2)CC1 | 1.39%
59 | OC[C@H]1CC[C@]2(CC1)CN(Cc1ccccn1)Cc1ccccc1O2 | 1.35%
60 | O=C(Cc1cccc(F)c1)N1CCCCC1c1ccn2ccnc2n1 (stereo not given) | -4.05%

Row | Structure (SMILES) | Percent Effect
61 | NC(=O)Nc1cccc(Oc2ccccn2)c1 | 0%
62 | CC(c1cccnc1)N(C)Cc1csc(-c2ccccn2)n1 (stereo not given) | 5.48%
63 | c1cnnc(NCC2CN(Cc3cccc4c3OCCO4)CCO2)c1 (stereo not given) | 5.2%
64 | COc1cccc(COCC(=O)N2CCCC(n3ccnc3)C2)c1 (stereo not given) | 18.9%
65 | CC(C)C(=O)N1CCN(C(=O)c2cc(C(C)C)on2)[C@H]2CS(=O)(=O)C[C@H]21 | 18.1%
66 | CC(NC(=O)NCCN1CCCCCC1=O)c1nncn1C (stereo not given) | 13.5%
67 | CN1N=C(C(=O)NCc2ccc3c(c2)CCCN3C)CCC1=O | 8.86%
68 | O=C(O)c1coc(COc2cccc(F)c2)n1 | 16.2%
69 | Cn1cccc1C(=O)N1CCC2(CC1)CN(c1ccccn1)CCO2 | 5.2%
70 | Cc1nc2c(c(C)c1CC(=O)Nc1ccc(Cl)cc1)c(=O)[nH]n2C | 10.7%
71 | COCCC(=O)N1C[C@@H]2COC[C@]2(COCc2cccnc2)C1 | 13%
72 | O=C(NC1CC1)[C@@H]1CCO[C@@H]2CCN(Cc3ccsc3)C[C@H]21 | -8.11%
73 | Cn1cccc1C(=O)N[C@@H]1CN(CC2CC2)[C@@H]2COC[C@@H]21 | 5.33%
74 | O=C(c1cc(F)ccc1F)C1CCN(C(=O)c2cccnc2O)CC1 | 7.79%
75 | CC(C)=CCN1CCOC(Cn2nc(C)cc2C)C1 (stereo not given) | 18.4%
76 | CCOc1cccc(CNc2ccccc2C(=O)OC)c1O | 6.67%
77 | Cc1ccc(C(=O)N2CCC3(CC2)NC(=O)CC3c2ccccc2)cn1 (stereo not given) | 2.67%
78 | Cc1nnc2n1CCN(C(=O)c1cc(C)n(-c3ccccn3)c1C)C2 | 13.2%
79 | Cc1cccc(-n2cc(C(=O)N3CCCC(n4ccnc4)C3)nn2)c1 (stereo not given) | 15.6%
80 | O=C1CCCN1Cc1ncn2c1CN(C(=O)c1cccc(F)c1)CCC2 | 16.2%
